# Assay results reported in PubChem BioAssay AID1794835 (Parasite Biology Lab, Institute for Biomedicine and …, 2023).
# The campaign covered roughly 2,500 compounds. About 45 (2%) were called active. The sample holds actives, similar compounds and a random draw of the others, so the mix is not that of the screen. Cut-off read from the data, not from the text of the source: active = inhibition mostly above about 45% (no sharp cut-off); inactive = mostly below about 37%.
# Assay: anti-Giardia activity of synthetic compounds – Compounds Australia Scaffold Library subset, 24/48 h, primary screen (AID 1794835);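 for inhibition: 0% = parasite counts in DMSO vehicle wells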
# Details: Giardia lamblia BRIS/91/HEPU/1279 trophozoite counts, imaging, at 10 µM
# [1] = measured here: growth inhibition at 24 h, stronger effect = higher value
structure (smiles),measurement,setting,value
Cc1nc(C2(NC(=O)CCc3ncc(-c4ccccc4F)o3)CCCCC2)no1,inhibition,,inactive
Cc1ccc(NC(=O)c2nnc(C3CCCN3C(=O)NC3CCCC3)s2)cc1 (stereo not drawn),inhibition,stronger effect = higher value,4.4% (inactive)
same,inhibition,[1],1%
CCN(Cc1cccs1)C(=O)CN1CCC(n2c(=O)[nH]c3ccccc32)CC1,inhibition,,inactive
O=C(CN1C(=O)COc2ccc(C(=O)N3CCCCC3)cc21)NCc1ccccc1,inhibition,,inactive
CN1CCN(CCNC(=O)CN2C(=O)C3CCCCN3c3ccc(C(=O)N4CCCC4)cc32)CC1 (stereo not drawn),inhibition,stronger effect = higher value,13% (inactive)
same,inhibition,[1],11.7%
Cc1ccc(NC(=O)CN2C(=O)C3CCCCN3c3ccc(C(=O)N4CCCC4)cc32)cc1 (stereo not drawn),inhibition,stronger effect = higher value,62.4% (active)
same,inhibition,[1],35.5%
O=C(NCCCN1CCN(c2ccccc2)CC1)c1noc2c1CCCCC2,inhibition,stronger effect = higher value,9.7% (inactive)
Cc1cccc(CC(=O)N2CCN(c3nc4cccnc4n(Cc4ccccc4)c3=O)CC2)c1,inhibition,stronger effect = higher value,38.8% (inactive)
same,inhibition,[1],12.1%
CCN1CCCc2cc(C(=O)N3CCOCC3)sc21,inhibition,,inactive
Cc1nccc2[nH]c(=O)c(C(=O)NCCCN(C)C3CCCCC3)cc12,outcome,,inactive
same,inhibition,[1],0.2%
CCC1Cn2c(C(=O)NCCN(C)C3CCCCC3)cc3cccc(c32)O1 (stereo not drawn),inhibition,stronger effect = higher value,53.7% (active)
same,inhibition,[1],13.8%
Cc1cc(C)c2c(=O)n(CC(=O)Nc3ccc(Br)cc3)c(=O)n(C)c2n1,outcome,,inactive
same,inhibition,[1],4.9%
CCC1CCCCN1C(=O)Cn1c(C(=O)OC)cc2occc21 (stereo not drawn),inhibition,stronger effect = higher value,8.8% (inactive)
Cc1cc2n(n1)CCCN2CC(=O)N1CCN(c2cccc(Cl)c2)CC1,inhibition,stronger effect = higher value,5.3% (inactive)
CC(C)C(=O)N1CCN(c2nc3ccccc3c3nnc(-c4cccs4)n23)CC1,inhibition,,inactive
CCc1nnc2c3ccccc3nc(N3CCN(c4cccc(Cl)c4)CC3)n12,inhibition,stronger effect = higher value,73.1% (active)
same,inhibition,[1],33.5%
O=C1CC(C(=O)N2CCN(c3ccccc3F)CC2)CN1Cc1ccccc1 (stereo not drawn),inhibition,,inactive
COc1cccc(CCC(=O)N2CCCC(c3nnc4n3CCCCC4)C2)c1 (stereo not drawn),inhibition,stronger effect = higher value,2.6% (inactive)
same,inhibition,[1],2.1%
O=c1c2cnc(N3CCCCC3)nc2ccn1CCc1ccccc1,inhibition,,inactive
O=C(c1ccco1)N1CCC(NS(=O)(=O)c2ccc(Cl)cc2)CC1,outcome,,inactive
same,inhibition,[1],0.2%
O=C(Nc1ccccc1)c1cc(-c2cccs2)n(C2CCS(=O)(=O)C2)n1 (stereo not drawn),inhibition,stronger effect = higher value,1.7% (inactive)
same,inhibition,[1],9.1%
Cc1cccc(-c2noc(Cn3cccn3)n2)c1,outcome,,inactive
same,inhibition,[1],3.8%
Cc1ccc(S(=O)(=O)NC2CCN(C(=O)Cc3ccc(Br)cc3)CC2)cc1,inhibition,stronger effect = higher value,3.1% (inactive)
same,inhibition,[1],2%
Cc1ccnc(N2CCCC(C(=O)N3CC=C(c4ccccc4)CC3)C2)n1 (stereo not drawn),inhibition,stronger effect = higher value,46.1% (active)
same,inhibition,[1],18%
O=C(C1CCN(S(=O)(=O)c2ccccc2)CC1)N1CC=C(c2ccccc2)CC1,outcome,,inactive
same,inhibition,[1],1%
Cc1ccnc(N2CCCC(C(=O)NC3CCCC3)C2)n1 (stereo not drawn),inhibition,stronger effect = higher value,10.9% (inactive)
same,inhibition,[1],2.5%
Cc1ncc([N+](=O)[O-])n1Cc1csc(Cc2ccccc2)n1,inhibition,stronger effect = higher value,67% (active)
same,inhibition,[1],30.1%
CC(NC(=O)Cc1csc(Cc2ccccn2)n1)c1ccc(F)cc1 (stereo not drawn),outcome,,inactive
same,inhibition,[1],5.1%
O=c1c2ccsc2ncn1Cc1nc(Cc2ccccc2)no1,inhibition,,inactive
O=C(Cc1ccccc1)NCc1nc(-c2ccc3c(c2)nnn3C2CCCC2)no1,inhibition,,inactive
O=C(NCc1cccc(C(F)(F)F)c1)C1CCCN(c2nccnc2Oc2ccccc2)C1 (stereo not drawn),inhibition,stronger effect = higher value,15.6% (inactive)
COc1ccc(CNC(=O)N2CCC(c3ccn4ncc(C(=O)N5CCOCC5)c4c3)CC2)cc1,inhibition,stronger effect = higher value,0.7% (inactive)
same,inhibition,[1],3.8%
CCCCN(CCCC)S(=O)(=O)c1ccc2c(c1)CCCC(=O)N2,inhibition,stronger effect = higher value,27.2% (inactive)
same,inhibition,[1],13.8%
COCCCN(Cc1ccco1)C(=O)Cn1cnc2onc(-c3ccc(Cl)cc3)c2c1=O,inhibition,,inactive
CCCn1nc(C(=O)N2CCCN(C(C)=O)CC2)ccc1=O,inhibition,,inactive
NCc1c2n(c(=O)n(CC(=O)Nc3ccc4c(c3)OCCO4)c1=O)CCCCC2,inhibition,,inactive
CCc1nc(-c2cc(S(=O)(=O)NCc3ccccc3)c(C)s2)no1,inhibition,,inactive
Cc1cccc(CNS(=O)(=O)c2cc(-c3csc(C)n3)sc2C)c1,inhibition,stronger effect = higher value,63.6% (active)
same,inhibition,[1],21.2%
Cc1sc(C(=O)N2CCCC2)c2ncnc(NCc3ccc(F)c(Cl)c3)c12,inhibition,stronger effect = higher value,23.9% (inactive)
same,inhibition,[1],14.4%
Cc1sc(-c2ccc(=O)[nH]n2)cc1S(=O)(=O)NCc1cccnc1,inhibition,,inactive
CCNS(=O)(=O)c1cc(-c2ccc(=O)n(CC)n2)sc1C,inhibition,,inactive
CCc1nc(-c2cc(S(=O)(=O)NCc3ccc(F)c(Cl)c3)c(C)s2)cs1,inhibition,stronger effect = higher value,43.9% (active)
same,inhibition,[1],15.2%
CN1CCN(CC2CCN(C(=O)Cc3cccc4ccccc34)CC2)CC1,inhibition,stronger effect = higher value,17.7% (inactive)
Fc1cccc(Nc2c3c(nc4ccccc24)CCC3)c1,inhibition,stronger effect = higher value,55.5% (active)
same,inhibition,[1],2.3%
COc1cccc(-c2noc(Nc3cccc(C)c3)n2)c1,outcome,,inactive
same,inhibition,[1],3.1%
COc1cccc(Nc2nc(N3CCN(c4ccccc4)CC3)nc3c2cnn3C)c1,inhibition,stronger effect = higher value,5.8% (inactive)
same,inhibition,[1],6.1%
COc1cccc(Nc2c3c(nc4ccccc24)CCC3)c1,inhibition,stronger effect = higher value,62.3% (active)
same,inhibition,[1],22%
CCc1cccc(NC(=O)C2CCCN(S(=O)(=O)c3c(C)noc3C)C2)c1 (stereo not drawn),outcome,,inactive
same,inhibition,[1],13.3%
O=C1CSCN1CC(=O)N1CCCCC1c1cc2ccccc2[nH]1 (stereo not drawn),inhibition,,inactive
COc1ccc(-n2ccn(CC(=O)Nc3cccc(F)c3)c2=O)cc1,inhibition,,inactive
COc1ccc(C2=Nc3ccccc3N(CC(=O)Nc3cccc(F)c3)C(=O)C2)cc1,inhibition,stronger effect = higher value,40.3% (active)
same,inhibition,[1],12.6%
COc1ccc(C2=Nc3ccccc3N(Cc3cccc(F)c3)C(=O)C2)cc1,inhibition,stronger effect = higher value,30.2% (inactive)
same,inhibition,[1],8.7%
CNC(=O)N1C[C@@H](CN(C)C)[C@@H](C2CCN(CCC(C)C)CC2)C1,outcome,,inactive
same,inhibition,[1],13.1%
COc1ccc(CNS(=O)(=O)c2ccc3onc(C(=O)N4CCCCC4)c3c2)cc1OC,outcome,,inactive
same,inhibition,[1],3.7%
CCN1CCc2nc(NC(=O)c3ccccc3)sc2C1,inhibition,,inactive
O=C(NCc1ccccc1)c1cc(-c2ccco2)on1,inhibition,,inactive
CC(=O)c1c(C)[nH]c(C(=O)Nc2nc(-c3ccco3)c(-c3ccco3)s2)c1C,inhibition,stronger effect = higher value,52.8% (active)
same,inhibition,[1],25%
Cc1ccc(NC(=O)c2ncoc2-c2ccco2)cc1Cl,inhibition,,inactive
O=C(Nc1nc(-c2ccco2)c(-c2ccco2)s1)c1ccccc1,inhibition,stronger effect = higher value,71.2% (active)
same,inhibition,[1],27.2%
